Screens (PubChem)
TR SRC2 fluor cs: counter-screen for TRb-SRC2 inhibitors: fluorescence interference. 0.29% of 280,000 active. TRb/SRC2 Texas Red total fluorescence interference. Potency, µM (top dose mostly 106 µM), without a hit: top-dose fluorescence change, negative = quenching; active = well fitted curve in either direction with a large enough effect; inconclusive = small, poorly fitted or top-dose-only effect; note: % is set by controls: 0 for no effect and ±100 for the full control effect
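Human TRb ligand-binding domain at 0.6 uM with 20 nM Texas Red SRC2 peptide in Tris buffer containing 1 uM T3 and 5% DMSO, incubated with compound 5 h at ambient temperature. Total fluorescence (555/632 nm) calculated as parallel + 2 × perpendicular.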
ERG-DNA inh: inhibitors of human ERG Ets domain-DNA interaction | fluorescence polarization, His-ERG Ets domain / labelled DNA | Potency, µM (series often up to 76.9 µM), inactives show top-dose FP activity, negative = inhibition, actives largely listed as inhibitors | 0.028% of 370,000 active | AID 624246; active = well fitted inhibition curve with a large enough effect in the polarisation, with a control signal flat; inconclusive = small, poorly fitted or top-dose-only effect, or effect the other way, or a change in a side signal; inactive = no such curve, though single readings can be large or run the other way; the % refers to the polarisation;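 note: polarization taken with two DNA probes labelled with fluorescein and Texas red; % of control where 0% means no effect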
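His-tagged ERG Ets domain (1 uM in the protein solution; 300mM KCl, 50mM Tris-HCl, 1mM EDTA, 1mM DTT, pH 7.5) received compound, then a probe mix of 5 nM fluorescein-DNA and 100nM Texas-615-DNA. Fluorescence polarization was read for both dyes.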
TRb-SRC2 inh: inhibitors of human thyroid hormone receptor beta-SRC2 interaction; 0.065% of 280,000 active; P10828; TRbeta-SRC2 peptide binding, fluorescence polarization; receptor liganded with 1 µM T3; AID 1469; Potency, µM (doses to about 106 µM), for inactives: at the highest dose activity change, negative = inhibition, hits mostly inhibitors; active = well fitted inhibition curve with a large enough effect; inconclusive = small, poorly fitted or top-dose-only effect, or effect the other way;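 note: plate controls were bound peptide for no effect and peptide without receptor for full effect; nearly all actives have a fitted effect of over 50% in size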
Target sequence (P10828 whole entry, looked up): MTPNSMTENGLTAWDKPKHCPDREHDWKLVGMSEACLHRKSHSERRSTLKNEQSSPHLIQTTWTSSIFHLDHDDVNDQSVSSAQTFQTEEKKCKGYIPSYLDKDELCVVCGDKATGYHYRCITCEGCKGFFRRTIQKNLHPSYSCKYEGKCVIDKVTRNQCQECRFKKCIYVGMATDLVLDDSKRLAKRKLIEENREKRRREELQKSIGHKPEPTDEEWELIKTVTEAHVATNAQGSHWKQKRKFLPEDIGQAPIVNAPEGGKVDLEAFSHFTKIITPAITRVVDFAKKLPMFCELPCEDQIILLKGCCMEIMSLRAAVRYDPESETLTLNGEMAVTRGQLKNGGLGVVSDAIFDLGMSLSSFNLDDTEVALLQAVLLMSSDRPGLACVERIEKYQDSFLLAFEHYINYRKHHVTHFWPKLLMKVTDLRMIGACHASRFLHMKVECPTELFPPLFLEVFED
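Fluorescence polarization of 20 nM Texas Red SRC2 peptide (20-aa NR interaction domain) bound to 0.6 uM human TRb ligand-binding domain, with 1 uM T3, after 5 hr at ambient temperature; inhibition seen as decreased polarization.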
The depositor's hits bear a star; [ ] = another dose, or the depositor's remark. This excerpt belongs to a sample that is enriched for hits. Potency is the fitted concentration of half-maximal effect.

For O=C1/C(=C/c2ccc(O)c(O)c2)Oc2ccccc21 the results were TR SRC2 fluor cs -25% and TRb-SRC2 inh 24%.
O=C(NC1CCCCC1)c1ccc2c(c1)sc1nc(-c3ccc(F)cc3)cn12 was read as TR SRC2 fluor cs -9%, ERG-DNA inh 2% and TRb-SRC2 inh -1%.
CCc1ccc(NC(=O)C(=O)NCC(c2cccnc2)N2CCN(C)CC2)cc1 (stereo not given) was read as TR SRC2 fluor cs -82%, ERG-DNA inh 2% and TRb-SRC2 inh -20%.
For CCN(CC)c1ccc(/C=c2\sc3nc4ccccc4n3c2=O)c(O)c1 the results were TR SRC2 fluor cs 50µM*[fluorescent], ERG-DNA inh -3% and TRb-SRC2 inh -19%.
For Cc1cc2oc3ccc(NCCCN4CCOCC4)cc3c(=O)c2cc1C the results were ERG-DNA inh -5%.
Screening O=c1c2ccccc2c(C=Nc2ccc(S(=O)(=O)N3CCCCC3)cc2)c(O)n1-c1ccc(Cl)cn1 returned TR SRC2 fluor cs 35µM*[quencher] and TRb-SRC2 inh -12%[53 µM].
`CCCCOc1ccc(C(=O)N2CCN(CCc3ccncc3)CC2)cc1` gave TR SRC2 fluor cs 6.3µM*[quencher], ERG-DNA inh -4% and TRb-SRC2 inh -11%.
`COCCCNC(=O)CS(=O)(=O)Cc1nc(-c2cccc(OC)c2)oc1C` gave TR SRC2 fluor cs 0%, ERG-DNA inh -4% and TRb-SRC2 inh 2%.
For COc1ccc(N2CCN(C(CNC(=O)C(=O)NCc3cccnc3)c3cccnc3)CC2)cc1 (stereo not given) the results were TR SRC2 fluor cs 56µM*[quencher], ERG-DNA inh -1% and TRb-SRC2 inh -20%.
For Fc1ccc(CNc2ncnc3onc(-c4ccc(F)cc4)c23)cc1 the results were TR SRC2 fluor cs -3%, ERG-DNA inh 6% and TRb-SRC2 inh -7%.
Screening Fc1ccc(-c2noc3ncnc(NCC4CCN(Cc5ccc(Cl)cc5)CC4)c23)cc1 returned TR SRC2 fluor cs 1%, ERG-DNA inh -7% and TRb-SRC2 inh -2%.
`COc1ccc(CN2CCN(c3nc4ccccc4s3)CC2)cc1` gave ERG-DNA inh -6%.
`Cc1ccc(Nc2nnc(-c3ccc(C)c(S(=O)(=O)N4CCOCC4)c3)c3ccccc23)c(C)c1` gave TR SRC2 fluor cs 0.014µM*[quencher], ERG-DNA inh -4% and TRb-SRC2 inh -12%.
For CCCCCc1ccc(N)cc1 the results were TR SRC2 fluor cs 1%[201 µM] and TRb-SRC2 inh -7%[201 µM].
`Oc1ccc(Br)cc1C=Nc1ccc(Cl)cc1` gave TR SRC2 fluor cs -1%, ERG-DNA inh -3% and TRb-SRC2 inh -4%.
O=C(Nc1cc2c(cc1C(=O)c1ccccc1Cl)OCCO2)c1ccccc1 was read as TR SRC2 fluor cs 0.089µM*[quencher], ERG-DNA inh 0% and TRb-SRC2 inh inconclusive.
For COc1ccc(CCNC(=O)c2csc3c2CCCC3)cc1 the results were TR SRC2 fluor cs -2%, ERG-DNA inh -3% and TRb-SRC2 inh 5%.
For Cc1ccc(NC(=O)CSc2nc3nccnc3c(=O)n2CCc2c[nH]c3ccccc23)cc1 the results were TR SRC2 fluor cs 25µM*[quencher], ERG-DNA inh -3% and TRb-SRC2 inh inconclusive.
`O=C(N/N=C/c1ccc(F)cc1)c1cc(-c2ccco2)nc2ccccc12` gave TR SRC2 fluor cs 32µM*[quencher], ERG-DNA inh -5% and TRb-SRC2 inh 3%.
`COc1ccc(-c2nnc(Nc3ccc(CC(N)=O)cc3)c3ccccc23)cc1` gave TR SRC2 fluor cs 35µM*[quencher], ERG-DNA inh -3% and TRb-SRC2 inh inconclusive.
O=C1c2ccccc2-c2onc3ccc(NCCCn4ccnc4)c1c23 was read as TR SRC2 fluor cs 45µM*[fluorescent] and TRb-SRC2 inh 16µM*.
`COc1ccc(NC(=O)c2sc3nc4c(c(-c5ccc(OC)cc5)c3c2N)C(=O)CC(C)(C)C4)cc1` gave TR SRC2 fluor cs -3%, ERG-DNA inh 1% and TRb-SRC2 inh 1%.
`CCC(=O)c1ccc(NC(C)=O)cc1O` gave TR SRC2 fluor cs -2%, ERG-DNA inh 2% and TRb-SRC2 inh 1%.
COc1ccc(NC(=O)C2CCN(C3=NS(=O)(=O)C(c4ccc(C)c(C)c4)=C3C)CC2)c(OC)c1 was read as TR SRC2 fluor cs 224µM*[quencher], ERG-DNA inh -1% and TRb-SRC2 inh inconclusive.
Cc1ccc(CNC(=O)CCN2C(=O)C(C)Oc3ccc(C)cc32)cc1 (stereo not given) was read as TR SRC2 fluor cs 35µM*[quencher], ERG-DNA inh 8% and TRb-SRC2 inh -17%[53 µM].
CCOC(=O)c1scc(-c2ccccc2)c1S(=O)(=O)N1CCN(c2ccc(Cl)cc2)CC1 was read as TR SRC2 fluor cs 2%, ERG-DNA inh 0% and TRb-SRC2 inh -2%.
Screening CCc1nnc2c3ccccc3nc(Nc3ccccc3OC)n12 returned TR SRC2 fluor cs -1%, ERG-DNA inh 5% and TRb-SRC2 inh -12%.
Screening C=CC1=C(C)C2=NC1=CC1=NC(=CC3=NC(=CC4=NC(=C2)C(C)=C4CCC(=O)O)C(CCC(=O)O)=C3C)C(C=C)=C1C.[Zn] returned TR SRC2 fluor cs 28µM*[fluorescent] and TRb-SRC2 inh 13µM*.
`COc1cccc2c1C(=O)c1c(O)c3c(c(O)c1C2=O)C[C@](O)(C(=O)CO)C[C@@H]3O[C@H]1C[C@H](N)[C@@H](O)[C@H](C)O1` gave TR SRC2 fluor cs 1% and TRb-SRC2 inh 3%.
Screening O=C(O)c1cccc(-n2cccc2/C=C2/NC(=O)N(c3cccc(Cl)c3)C2=O)c1 returned TR SRC2 fluor cs -3%, ERG-DNA inh 1% and TRb-SRC2 inh -2%.
C=CCN1C(=O)/C(=C\C=C2\N(C)c3ccccc3C2(C)C)SC1=S was read as TR SRC2 fluor cs inconclusive, ERG-DNA inh inconclusive and TRb-SRC2 inh 13%.
For Cc1nc(-n2nc(C)c(Cc3ccc(Cl)cc3)c2C)sc1C(=O)N1CCCCC1C (stereo not given) the results were TR SRC2 fluor cs 17783µM*[quencher], ERG-DNA inh 2% and TRb-SRC2 inh -22%.
Screening Cc1ccc(C)c(N2CCN(c3ncnc4c3nc3n4CCCCC3)CC2)c1 returned TR SRC2 fluor cs 4%, ERG-DNA inh 10% and TRb-SRC2 inh 11%.
CCCCOc1cccc(C(=O)N2CCN(CCc3ccncc3)CC2)c1 was read as TR SRC2 fluor cs 7%, ERG-DNA inh 6% and TRb-SRC2 inh -3%.
